Measurements taken from PubChem BioAssay (NCATS).
Results filed as inconclusive are left out. Where a call stands in place of a potency, no number is given. Activity calls are given as the source filed them. Calls come from the whole dose curve; as a rule, active = well fitted cell-killing curve with a large enough effect; inconclusive = small, poorly fitted or top-dose-only effect; inactive = no such curve, though single readings can be large or run the other way.
Potency is the fitted concentration of half-maximal effect.

Experiment: qHTS of pediatric cancer cell lines to identify multiple opportunities for drug repurposing: Primary screen for Rh41 cells (AID 1347108); note: nearly all actives have a fitted effect of over 70% in size
Settings: Rh41 rhabdomyosarcoma viability, CellTiter-Glo luminescence, 48 h; series mostly up to 46 µM
Source text: Drug repurposing or repositioning has been offered as a strategy for drug development in oncology programs. This approach has special potential for childhood cancers and other rare or orphan diseases, where the expected return on new drug development has been a disincentive to pharmaceuticals. […] In this project we exploit the poly-pharmacology of drugs to discover new indications via phenotypic screening of a panel of 19 well-characterized cell lines derived from solid tumors seen in children and adolescents. The goal is to identify approved drugs with previously unrecognized anticancer properties that has the potential to reveal new mechanisms and biological processes involved in carcinogenesis or drug resistance. We employed a titration-based paradigm (quantitative high-throughput screening or qHTS), where all compounds were tested at multiple concentrations for their effect on cell viability. Concentration-response curves (CRCs) were derived directly from the primary screen, and both potency and efficacy values were used to identify compounds with robust bioactivity profiles. We screened the NIH Chemical Genomics Center (NCGC) Pharmaceutical Collection (NPC) and Mechanism Interrogation Plate (MIPE) small molecule collections of approved and investigational compounds against these cell lines; and measured metabolically active cells after 48 hours of compound treatment as a proxy for cell viability. […] Assay Submitter: Nathalia J. Martinez, National Center for Advancing Translational Sciences, National Institutes of Health, Rockville, MD, USA; email: natalia.martinez@nih.gov Shen, M et al. Quantitative high-throughput phenotypic screening of pediatric cancer cell lines identifies multiple opportunities for drug repurposing. Oncotarget 2017 Dec 19;9(4):4758-4772. PMID 29435139.
The cells were obtained from University of North Carolina (UNC), Pediatric Preclinical Testing Program (PPT), and Coriell Institute (CI). qHTS cell viability assay: Cells were assayed in growth media at a density of 500-1,000 cells/well. Five microliters of cells were dispensed into 1,536-well, white, solid-bottom, TC-treated plates (Greiner Bio One) using a multidrop dispenser and incubated at 37 degrees C, 5% CO2, under a humidified atmosphere for 5 hours. Twenty-three nanoliters of compounds and controls (neutral control DMSO or positive control bortezomib at final concentration of 2.3 µM) were subsequently transferred by Kalypsys pintool. For primary screens, the MIPE collection was tested at 11-point dilutions (final concentrations range from 0.78 nM to 46 µM) and the NPC collection at 8-point dilutions (final concentrations range from 0.59 nM to 46 µM). Compounds tested in follow-up screens were assayed at 11-point dilutions. Cells were incubated for 48 hours, followed by addition of 3 µL of CellTiter-Glo (Promega). After a 15 min incubation at room temperature, samples were analyzed for luminescence intensity using a ViewLux High-throughput CCD imager equipped with clear filters.
For `COc1ccccc1N1CCN(CC(O)COc2cc(OC)c(OC)c(OC)c2)CC1` (stereo not given), the Potency was “inactive”. For `CC1CC(=O)NN=C1c1ccc(NCC(C)(C)NCC(O)COc2cc(Cl)ccc2C#N)cc1` (stereo not given), the Potency was “inactive”. For `CC(C)(C)C(O)/C=C/c1ccc2c(c1)OCO2` (stereo not given), the Potency was “inactive”. With `CC(C)OP(=O)(CP(=O)(OC(C)C)OC(C)C)OC(C)C` the Potency was “inactive”. For `COc1ccc2nc(SCc3ncc(C)c(OC)c3C)[nH]c2c1`, the Potency was “inactive”. For `CCN1CCCC1CN` (stereo not given), the Potency was “inactive”. With `O=C1Nc2ccccc2C1(c1ccc(O)cc1)c1ccc(O)cc1` the Potency was “inactive”. For `COc1ccc2cc(C=O)ccc2c1`, the Potency was “inactive”. With `COC(=O)CCCCC(CCSS/C(CCO)=C(\C)N(C=O)Cc1cnc(C)nc1N)SC(C)=O` (stereo not given) the Potency was “inactive”. With `CC(=O)[C@H]1CC[C@H]2[C@@H]3C=CC4=CC(=O)CC[C@@]4(C)[C@@H]3CC[C@]12C` the Potency was “inactive”. In the case of `O=C(c1ccccc1)c1ccccc1`, the Potency is reported as “inactive”. For `CSCC[C@H](NC(=O)[C@H](Cc1c[nH]c2ccccc12)NC(=O)CCNC(=O)OC(C)(C)C)C(=O)N[C@@H](CC(=O)O)C(=O)N[C@@H](Cc1ccccc1)C(N)=O`, the Potency was “inactive”. For `Cc1cccc(N(C)C(=S)Oc2ccc3c(c2)CCC3)c1`, the Potency was “inactive”. With `O=C1NC(c2ccccc2)(c2ccccc2)C(=O)N1COP(=O)(O)O` the Potency was “inactive”. With `CCCCC(CC)CNC(=O)CC(C)OC(=O)CCC(=O)O` (stereo not given) the Potency was “inactive”. In the case of `CC(=O)/C=C/C=C1/C2CCC(C2)C1(C)C` (stereo not given), the Potency is reported as “inactive”. With `O=C(O)Cn1c(=O)n(Cc2ccc(Br)cc2F)c(=O)c2ccc(Cl)cc21` the Potency was “inactive”. In the case of `COC(=O)c1c(Cl)c(Cl)c(C(=O)OC)c(Cl)c1Cl`, the Potency is reported as “inactive”. In the case of `C#Cc1ccc(-c2ccccc2F)cc1`, the Potency is reported as “inactive”. In the case of `O=C(O)c1ccccc1Nc1cc(Cl)ccc1C(=O)O`, the Potency is reported as 11.6 µM (active). With `CC1(C)O[C@@H]2C[C@H]3[C@@H]4C[C@H](F)C5=CC(=O)C=C[C@]5(C)[C@@]4(F)[C@@H](O)C[C@]3(C)[C@]2(C(=O)CO)O1` the Potency was “inactive”. In the case of `Cc1cc(CCCOc2c(C)cc(-c3noc(C(F)(F)F)n3)cc2C)on1`, the Potency is reported as “inactive”. In the case of `COC(=O)c1ccc(NC(C)=O)cc1OC`, the Potency is reported as “inactive”. With `Cc1nc([N+](=O)[O-])cn1-c1ccc([N+](=O)[O-])cc1` the Potency was “inactive”. In the case of `COc1cc(C=O)ccc1O`, the Potency is reported as “inactive”. With `OCCc1ccccc1` the Potency was “inactive”. For `CC(C)=CCNc1ncnc2c1ncn2[C@@H]1O[C@H](CO)[C@@H](O)[C@H]1O`, the Potency was 6.68 µM (active). For `O=C(O)c1[nH]n(-c2ccc(S(=O)(=O)O)cc2)c(=O)c1N=Nc1ccc(S(=O)(=O)O)cc1`, the Potency was “inactive”. For `Cc1c(C)c2c(c(C)c1OC(=O)CCC(=O)OCCO)CC[C@@](C)(CCC[C@H](C)CCC[C@H](C)CCCC(C)C)O2`, the Potency was “inactive”. For `CO/N=C(/C(=O)N[C@@H]1C(=O)N2C(C(=O)OCOC(=O)C(C)(C)C)=C(C)CS[C@H]12)c1csc(N)n1`, the Potency was “inactive”. For `CCCC(=O)c1cc(O)c(O)cc1O`, the Potency was “inactive”. In the case of `CCCC(CCC)(C(=O)OCC)C(=O)OCC`, the Potency is reported as “inactive”. For `C=C(C)C(=O)OCC(O)CO` (stereo not given), the Potency was “inactive”. In the case of `Cc1ccc(C(=O)Oc2ccc(C(O)CNC(C)(C)C)cc2OC(=O)c2ccc(C)cc2)cc1` (stereo not given), the Potency is reported as “inactive”. With `Cc1oc(-c2ccccc2)nc1CCC(=O)c1ccc(CC2SC(=O)NC2=O)cc1` (stereo not given) the Potency was “inactive”. For `Nc1c(NC/C=C\COc2cc(CN3CCCCC3)ccn2)c(=O)c1=O`, the Potency was “inactive”. For `C[N+]1(C)CCC(OC(=O)C(O)(c2ccccc2)C2CCCC2)C1` (stereo not given), the Potency was “inactive”. For `N[C@@H](Cc1cc(I)c(O)c(I)c1)C(=O)O`, the Potency was “inactive”. For `CCOc1ncc(F)c(=O)[nH]1`, the Potency was “inactive”. With `CCOC(=O)C(=O)CCCCCCl` the Potency was “inactive”.
